High-throughput results from PubChem.
TbPYK inhibitor: T. brucei pyruvate kinase inhibition. TbPYK enzyme, Kinase-Glo Plus ATP luminescence, 45 min. Potency, µM (titrated, usually from 76.8 µM), for the others: at the top dose activity, negative = inhibition, most hits filed as inhibitors. hit rate 0.12% among 410,000; note: potency is the fitted concentration of half-maximal effect; % is set by controls: 0 for no effect and ±100 for the full control effect; nearly all actives have a fitted effect of over 50% in size
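In this concentration-response screen, enzyme-free wells defined baseline while DMSO plates tracked drift. Each reaction combined TbPYK, substrate, compound and 130 uM ADP for 45 min at room temperature. Kinase-Glo Plus luminescence gave the signal.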
SARS PLpro yeast: blocks SARS-CoV papain-like protease in a yeast assay; S. cerevisiae expressing SARS-CoV PLpro, growth rescue; Potency, µM (series often up to 32.9 µM), without a hit: at the top dose activity, positive = growth rescue, hits mostly activators; hit rate 0.19% among 330,000; AID 485353; calls by dose curve; note: potency is the fitted concentration of half-maximal effect; 0% is about no effect; nearly all actives have a fitted effect of over 55% in size
LmPK inh: blocks Leishmania mexicana pyruvate kinase activity. purified LmPK, Kinase-Glo ATP luminescence, 1 h. Q27686. hit rate 0.37% among 290,000. Potency, µM (titrated, usually from 57.5 µM), for the others: top-dose activity change, negative = inhibition, usual class: inhibitors; note: potency is the fitted concentration of half-maximal effect; % is set by controls: 0 for no effect and ±100 for the full control effect
Target sequence (Q27686 whole entry, looked up): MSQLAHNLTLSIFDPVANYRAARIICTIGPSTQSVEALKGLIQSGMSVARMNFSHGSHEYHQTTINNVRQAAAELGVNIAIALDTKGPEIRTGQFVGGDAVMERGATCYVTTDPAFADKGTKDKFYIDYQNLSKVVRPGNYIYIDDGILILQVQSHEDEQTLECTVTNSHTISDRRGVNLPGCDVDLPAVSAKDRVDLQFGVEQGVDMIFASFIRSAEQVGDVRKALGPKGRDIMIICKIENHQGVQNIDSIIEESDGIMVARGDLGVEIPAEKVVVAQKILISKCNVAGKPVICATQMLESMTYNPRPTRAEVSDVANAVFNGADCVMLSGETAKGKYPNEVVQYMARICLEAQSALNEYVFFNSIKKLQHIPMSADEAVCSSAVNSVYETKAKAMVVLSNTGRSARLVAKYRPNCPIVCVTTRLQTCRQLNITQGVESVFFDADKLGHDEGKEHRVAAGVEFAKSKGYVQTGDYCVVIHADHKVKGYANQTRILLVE
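Kinase-Glo luminescence read after 1 h RT reaction of 0.1 nM LmPK with 0.5 mM PEP and 0.1 mM ADP. Activity scaled between uninhibited and enzyme-free controls.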
NS1 inh: influenza NS1 inhibition; Potency, µM (top dose mostly 46.1 µM), inactives show top-dose activity, positive = more growth; hit rate 0.4% among 270,000; AID 2326; calls by dose curve; note: potency is the fitted concentration of half-maximal effect; actives are rising curves; nearly all actives have a fitted effect of over 50% in size
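S. cerevisiae expressing influenza A NS1, grown in glucose, washed, then diluted 1:100 into pH 6.0 -URA galactose medium with 23 nl compound. Growth recovery read as OD600; NS1-free strain serves as control.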
Sm TGR inh: inhibitors of Schistosoma mansoni thioredoxin glutathione reductase; purified TGR, DTNB reduction, TNB absorbance 405 nm; hit rate 3% among 360,000; Potency, µM (series often up to 114 µM), inactives show at the top dose activity change, negative = inhibition, most hits filed as inhibitors; note: potency is the fitted concentration of half-maximal effect; % is set by controls: 0 for no effect and ±100 for the full control effect; nearly all actives have a fitted effect of over 60% in size
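TGR 20 nM + NADPH 100 uM (dispensed conc.), cpd preinc 15 min RT; start with NADPH (500 uM addition) then DTNB (15 mM addition). Kinetic TNB absorbance, 405 nm filter. Four-parameter Hill fit across titration.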
RE007 growth inh: less growth of the S. pombe RE007 Vpr strain; S. pombe RE007 Vpr strain, BacTiter-Glo ATP luminescence, 24 h; Potency, µM (top dose mostly 92.2 µM), inactives show at the highest dose activity change, negative = less growth, usual class: inhibitors; hit rate 0.21% among 360,000; active = well fitted falling curve with a large enough effect; inconclusive = small, poorly fitted or top-dose-only effect; inactive = no such curve, though single readings can be large or run the other way; note: potency is the fitted concentration of half-maximal effect; % is set by controls: 0 for no effect and ±100 for the full control effect; nearly all actives have a fitted effect of over 50% in size
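Fission yeast RE007 carrying one integrated HIV-1 vpr copy, seeded at OD 0.01 in PMG+AL medium with 23 nL pinned compound. Grown 24 h at 30 degrees; viability read by BacTiter-Glo luminescence after 5 min.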
NS1 inh valid: influenza NS1 function inhibition validation | shares compounds with NS1 inh | influenza NS1 function cell assay, 15-point titration | activity change, negative = inhibition, % at 32.9 µM | 1,400 tested, under 10 active | AID 492980; calls by dose curve; note: 0% is about no effect
Flu PR8 replic: reduces influenza A/PR/8/34 replication in MDCK cells. shares compounds with NS1 inh. MDCK infected influenza A/PR/8/34, virus titer TCID50; stronger effect = lower value. virus titer (log TCID50), log10 TCID50 at 5 µM. hit rate 30% among 95. AID 504647; call rule not given here
Active calls of the source: *; ? = inconclusive; / = no result given; ! = not active in a repeat; [ ] = another dose, or the depositor's remark. Sampled rows, rich in hits. Any-hit rate of the full collection: about 3.3%. Unless noted, calls come from the whole dose curve; as a rule, active = well fitted curve in the direction sought with a large enough effect; inconclusive = small, poorly fitted or top-dose-only effect, or another doubt; inactive = no such curve, though single readings can be large; an effect the other way counts as inactive or inconclusive.

SMILES	TbPYK inhibitor	SARS PLpro yeast	LmPK inh	NS1 inh	Sm TGR inh	RE007 growth inh	NS1 inh valid	others
CC(=O)N1CCC(N(Cc2ccc(C)o2)C(=O)Nc2cccc(C(F)(F)F)c2)CC1	1.6%	/	/	/	-2.5%	/	/
COc1ccc(-c2n[nH]c(C)c2-c2ccc(Cl)cc2)c(O)c1	-11.1%	-26.5%	0.2%	-134.9%	-20.4%	?	/
COc1cc2nc(N3CCN(C(=O)C4COc5ccccc5O4)CC3)nc(N)c2cc1OC (configuration not stated)	-9.2%	-3.6%	0.5%	35.5µM*!	3.9%	-15.3%[18.4 µM]	-32.5
Cc1cc(NC(=O)CN2C(=O)CSc3ccc(S(=O)(=O)N(C)C)cc32)ccc1Br	-4.5%	/	/	/	3.1%	/	/
O=C(COC(=O)c1ccc(Br)o1)Nc1nc2ccccc2s1	-3.1%	-28.7%	3.1%	-53.4%	0.0%	-3.5%	/
Cc1cccc(Nc2nnc(SC/C(O)=C(\C#N)c3nc4ccccc4[nH]3)s2)c1	-11.8%	1.2%	4.3%	12.6µM*	-1.8%	-15.7%	11.1
Cc1cc(=O)[nH]c(N/N=C/c2sccc2C)n1	1.9%	-7.2%	?	8.2%	4.5%	7.8%	/
OCCNc1ncnc2c1ncn2[C@@H]1O[C@@H](CO)[C@H](O)[C@@H]1O	/	/	/	-3.9%	/	/	/
Cc1occc1-c1nnc(SCC(=O)c2c(N)n(Cc3ccccc3)c(=O)n(C)c2=O)n1C	/	11.7%	0.0%	10µM*	-16.6%	3.3%[3.69 µM]	18.1
CCOC(=O)c1c(C)[nH]c(C(=O)CN2C(=O)NC3(CCCC3)C2=O)c1C	0.0%	-0.2%	0.2%	-0.4%	3.8%	5.0%	/
CCOc1ccc(N2C(=O)CC(Sc3nc(C)cc(C)c3C#N)C2=O)cc1 (configuration not stated)	1.8%	2.1%	5.7%	12.6µM*	-10.5%	-5.3%	15.9
CCN(CC)c1ccc(C=C(c2nnnn2-c2ccccc2)c2nnnn2-c2ccccc2)cc1	1.0%	6.9%	1.9%	7.94µM*	0.5%	3.6%	15.5
Nc1nc2[nH]cc(CCc3ccc(C(=O)N[C@@H](CCC(=O)O)C(=O)O)cc3)c2c(=O)[nH]1	0.0%	/	/	/	/	/	/
CN1C(=O)C(c2nnc(Nc3cccc4ccccc34)s2)C2CC1(C)Oc1ccccc12 (configuration not stated)	2.4%	11.5%	0.5%	11.2µM*	-1.2%	-8.0%	-20.6
CCNc1nc(NCC)n2c(SCC(=O)O)nnc2n1	2.4%	-2.8%	0.8%	10µM*	11.2%	0.6%	8.0
O=C(NCc1ccc(Cl)cc1)c1ccc(CS(=O)Cc2cccc(Cl)c2)o1 (configuration not stated)	-6.3%	5.2%	4.6%	8.2%	-17.1%	-4.6%	/
CCOC(=O)N1CCC(NS(=O)(=O)c2ccc(C)cc2)CC1	4.7%	-0.1%	3.6%	-0.9%	13.7%	7.7%	/
CCn1c(CNC(=O)c2ccc(OC)cc2)nnc1SCC(=O)Nc1ccccc1	4.2%	/	/	/	-1.9%	/	/
Cc1ccc(OCC(=O)Nc2cc(Cl)ccc2-n2cncn2)c(C)c1	5.1%	/	/	/	/	22.7%	/
